From article PMC4081100, “A DNA-binding-site landscape and regulatory network analysis for NAC transcription factors in Arabidopsis thaliana” come the findings set out here.

Holding throughout (experiment): universal protein binding microarray (PBM); transcription factors of Arabidopsis thaliana; high values mean tight binding
Experiment [1] deals with T1, GST-ANAC092(1-176) (Arabidopsis thaliana, UniProt Q9FKA0 1-176).
T1 sequence: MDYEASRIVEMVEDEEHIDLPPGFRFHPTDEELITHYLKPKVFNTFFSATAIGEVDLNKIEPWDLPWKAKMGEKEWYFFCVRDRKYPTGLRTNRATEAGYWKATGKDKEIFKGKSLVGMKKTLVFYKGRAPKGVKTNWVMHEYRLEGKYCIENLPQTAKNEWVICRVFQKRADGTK
The note with it: protein: recombinant; tags: GST; chain copies: 2; dsDNA, one strand shown. The essentials:
(§1)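 Protein amounts were determined by A280 or anti-GST western blot after glutathione–Sepharose 4B purification of GST-tagged proteins induced in cells, with zinc acetate included for zinc-finger proteins. Duplicate runs at 200 to 500 nM final were done on custom all-10-mer Agilent 4 × 180K arrays made double-stranded by primer extension. The normalised enrichment score (E-score) over gapped and ungapped 8-mers is the measure of binding.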

Experiment [2] addresses GST-NTL6(1-168) (Arabidopsis thaliana, UniProt Q9SCK6 1-168). The conditions noted are these: protein: recombinant; tags: GST; chain copies: 2; dsDNA, one strand shown. The essentials:
as §1

Experiment [3] concerns the target T2, GST-ANAC019 NAC domain (Arabidopsis thaliana, UniProt Q9C932 14-162).
T2 sequence: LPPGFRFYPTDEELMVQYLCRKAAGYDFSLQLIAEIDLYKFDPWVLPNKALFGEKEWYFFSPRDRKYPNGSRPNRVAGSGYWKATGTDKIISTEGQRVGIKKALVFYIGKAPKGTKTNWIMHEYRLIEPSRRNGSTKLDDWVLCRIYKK
The note with it: protein: recombinant; tags: GST; chain copies: 2; dsDNA, one strand shown. The gist of the method: as §1

Experiment [4] deals with T3, GST-ANAC055(1-171) (Arabidopsis thaliana, UniProt Q9LDY8 1-171).
T3 sequence: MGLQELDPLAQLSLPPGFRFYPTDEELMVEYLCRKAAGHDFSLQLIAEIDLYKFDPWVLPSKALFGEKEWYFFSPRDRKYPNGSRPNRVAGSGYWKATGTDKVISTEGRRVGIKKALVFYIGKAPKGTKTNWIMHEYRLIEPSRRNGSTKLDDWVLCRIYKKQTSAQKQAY
The conditions noted are these: protein: recombinant; tags: GST; chain copies: 2; dsDNA, one strand shown. The essentials: as §1

For experiment [5], the target named is T4, GST-ATAF1 NAC domain (Arabidopsis thaliana, UniProt Q39013 7-158).
T4 sequence: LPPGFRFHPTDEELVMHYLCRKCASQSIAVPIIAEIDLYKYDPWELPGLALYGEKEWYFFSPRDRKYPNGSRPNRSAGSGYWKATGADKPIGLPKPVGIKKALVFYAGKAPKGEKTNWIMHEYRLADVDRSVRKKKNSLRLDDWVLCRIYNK
The conditions noted are these: protein: recombinant; tags: GST; chain copies: 2; dsDNA, one strand shown. The essentials:
as §1

Experiment [6] has as its target T5, GST-ANAC092(1-285) full length (Arabidopsis thaliana, UniProt Q9FKA0 1-285).
T5 sequence: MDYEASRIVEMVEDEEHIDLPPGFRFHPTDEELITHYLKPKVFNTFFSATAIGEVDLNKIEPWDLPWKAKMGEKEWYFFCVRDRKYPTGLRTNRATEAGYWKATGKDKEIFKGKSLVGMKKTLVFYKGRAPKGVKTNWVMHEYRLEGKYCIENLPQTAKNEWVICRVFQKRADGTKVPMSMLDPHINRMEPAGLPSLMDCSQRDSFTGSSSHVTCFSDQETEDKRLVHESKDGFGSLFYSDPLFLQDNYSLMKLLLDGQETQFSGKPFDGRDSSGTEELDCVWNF
The note with it: protein: recombinant; tags: GST; chain copies: 2; dsDNA, one strand shown. The essentials:
as §1

Experiment [7] has as its target T6, GST-NAP(1-166) (Arabidopsis thaliana, UniProt O49255 1-166).
T6 sequence: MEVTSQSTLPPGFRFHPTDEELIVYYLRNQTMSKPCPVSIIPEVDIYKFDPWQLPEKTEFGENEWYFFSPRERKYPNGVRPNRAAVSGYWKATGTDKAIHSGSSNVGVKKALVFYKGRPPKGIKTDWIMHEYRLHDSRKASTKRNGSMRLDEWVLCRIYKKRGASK
The note with it: protein: recombinant; tags: GST; chain copies: 2; dsDNA, one strand shown. The gist of the method: as §1

For experiment [8], the target named is T7, GST-NST2(1-184) (Arabidopsis thaliana, UniProt Q9M274 1-184).
T7 sequence: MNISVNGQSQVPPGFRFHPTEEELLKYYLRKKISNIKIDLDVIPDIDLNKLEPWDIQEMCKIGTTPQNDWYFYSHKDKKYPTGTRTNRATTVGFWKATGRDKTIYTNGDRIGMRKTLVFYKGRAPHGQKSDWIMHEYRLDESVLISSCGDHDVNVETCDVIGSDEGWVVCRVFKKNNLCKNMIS
The conditions noted are these: protein: recombinant; tags: GST; chain copies: 2; dsDNA, one strand shown. The gist of the method:
as §1

The target in experiment [9] is T8, GST-NTL8 NAC domain (Arabidopsis thaliana, UniProt Q9XIN7 14-156).
T8 sequence: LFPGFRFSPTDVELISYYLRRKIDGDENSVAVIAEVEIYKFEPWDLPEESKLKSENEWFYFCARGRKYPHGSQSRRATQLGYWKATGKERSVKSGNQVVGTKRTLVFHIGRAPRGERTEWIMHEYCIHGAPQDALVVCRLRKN
The note with it: protein: recombinant; tags: GST; chain copies: 2; dsDNA, one strand shown. The essentials: as §1

The target of experiment [10] is T9, GST-SND1(1-203) (Arabidopsis thaliana, UniProt Q9LPI7 1-203).
T9 sequence: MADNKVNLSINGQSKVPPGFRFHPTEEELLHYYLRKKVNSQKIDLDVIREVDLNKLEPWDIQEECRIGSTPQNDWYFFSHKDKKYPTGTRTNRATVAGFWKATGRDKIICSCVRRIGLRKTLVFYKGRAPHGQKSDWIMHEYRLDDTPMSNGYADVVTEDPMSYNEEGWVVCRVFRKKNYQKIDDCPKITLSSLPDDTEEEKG
The note with it: protein: recombinant; tags: GST; chain copies: 2; dsDNA, one strand shown. The essentials:
as §1

In experiment [11] the target is T10, GST-VND3 NAC domain (Arabidopsis thaliana, UniProt Q9FH59 12-162).
T10 sequence: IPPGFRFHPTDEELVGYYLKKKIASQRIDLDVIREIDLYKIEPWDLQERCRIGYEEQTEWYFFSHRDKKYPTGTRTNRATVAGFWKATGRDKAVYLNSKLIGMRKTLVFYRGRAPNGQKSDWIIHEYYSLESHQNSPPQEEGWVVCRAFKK
The note with it: protein: recombinant; tags: GST; chain copies: 2; dsDNA, one strand shown. The gist of the method: as §1

For experiment [12], the target named is T11, GST-VND7 NAC domain (Arabidopsis thaliana, UniProt Q9C8W9 9-158).
T11 sequence: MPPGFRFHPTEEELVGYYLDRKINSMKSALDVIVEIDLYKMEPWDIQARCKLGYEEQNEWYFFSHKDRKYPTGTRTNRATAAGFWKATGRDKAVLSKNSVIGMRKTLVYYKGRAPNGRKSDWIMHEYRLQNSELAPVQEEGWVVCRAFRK
The note with it: protein: recombinant; tags: GST; chain copies: 2; dsDNA, one strand shown. The essentials:
as §1

Experiment [13] has as its target GST-WRKY1(266-371) (Arabidopsis thaliana, UniProt Q9SI37 266-371). The note with it: protein: recombinant; tags: GST; dsDNA, one strand shown. The essentials:
as §1

Sequence of GST-WRKY1(266-371) (Q9SI37 266-371): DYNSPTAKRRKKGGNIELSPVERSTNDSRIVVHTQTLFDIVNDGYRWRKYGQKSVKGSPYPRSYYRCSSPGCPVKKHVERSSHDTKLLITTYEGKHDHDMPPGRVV
Sequence of GST-NTL6(1-168) (Q9SCK6 1-168): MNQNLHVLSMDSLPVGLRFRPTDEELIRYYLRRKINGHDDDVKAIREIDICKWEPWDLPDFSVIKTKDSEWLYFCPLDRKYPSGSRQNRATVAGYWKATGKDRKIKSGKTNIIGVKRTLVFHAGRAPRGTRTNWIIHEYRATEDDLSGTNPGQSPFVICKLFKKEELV

With ACACGACA, the binding signal amounted to 0.421 E-score in [1]; 0.0953 E-score in [2]; 0.452 E-score in experiment [3]; 0.438 E-score in experiment [4]; 0.339 E-score in [5]; 0.417 E-score in experiment [6]. Moreover, the binding signal in experiment [7] was determined as 0.36 E-score; in experiment [8], 0.19 E-score; in experiment [9] it was 0.0912 E-score; in [10], 0.14 E-score; in experiment [11], 0.399 E-score; in experiment [12], 0.424 E-score. For the same sequence, in experiment [13], the binding signal is 0.0821 E-score.
On to AATGCGTG, for which the binding signal in experiment [1] was found to be 0.434 E-score; in experiment [2], 0.147 E-score; in [3], 0.324 E-score; in experiment [4], 0.227 E-score; in experiment [5], 0.271 E-score; in [6], 0.44 E-score. The binding signal worked out at 0.227 E-score in [7]; 0.243 E-score in [8]; 0.288 E-score in experiment [10]; 0.286 E-score in experiment [11]; 0.254 E-score in experiment [12]; 0.087 E-score in experiment [13].
As to AACGTAAA, the binding signal in experiment [1] was found to be 0.254 E-score; in [2], 0.0913 E-score; in [3] it was 0.175 E-score; in experiment [4], 0.241 E-score; in experiment [5] it was 0.298 E-score; in [6], 0.342 E-score. Besides, the binding signal in experiment [7] was 0.24 E-score; in experiment [8], 0.36 E-score; in experiment [10], 0.436 E-score; in experiment [11], 0.252 E-score; in experiment [12] it was 0.248 E-score; in experiment [13] it was 0.165 E-score.
For the sequence GATACGTA, the binding signal in experiment [1] was 0.381 E-score; in experiment [2], 0.0687 E-score; in experiment [3], 0.428 E-score; in experiment [4] it was 0.415 E-score; in experiment [5] it was 0.341 E-score; in experiment [6] it was 0.385 E-score. Besides, the binding signal in experiment [7] came to 0.458 E-score; in [8], 0.253 E-score; in [10], 0.257 E-score; in experiment [11], 0.405 E-score; in [12], 0.424 E-score; in [13], 0.0663 E-score.
On to GTAAGTCA, for which the binding signal in [1] was 0.109 E-score; in experiment [2], 0.283 E-score; in experiment [3], 0.134 E-score; in experiment [4], 0.228 E-score; in [5], 0.238 E-score; in experiment [6] it was 0.268 E-score. Further, the binding signal in experiment [7] came to 0.0612 E-score; in experiment [8] it was 0.21 E-score; in [10] it was 0.234 E-score; in [11], 0.19 E-score; in [12], 0.232 E-score; in experiment [13], 0.429 E-score.
Consider ATTACGTG, for which the binding signal in experiment [1] stood at 0.457 E-score; in experiment [2] it was 0.112 E-score; in experiment [3] it was 0.468 E-score; in experiment [4] it was 0.432 E-score; in experiment [5] it was 0.372 E-score; in experiment [6], 0.462 E-score. In addition, the binding signal turned out to be 0.419 E-score in experiment [7]; 0.296 E-score in [8]; 0.146 E-score in [9]; 0.252 E-score in experiment [10]; 0.446 E-score in experiment [11]; 0.437 E-score in experiment [12]. Further, the binding signal in experiment [13] worked out at 0.127 E-score.
GTACGTAA: the binding signal in experiment [1] amounted to 0.432 E-score; in experiment [2], 0.174 E-score; in [3], 0.463 E-score; in experiment [4], 0.42 E-score; in [5], 0.408 E-score; in experiment [6] it was 0.441 E-score. Moreover, the binding signal is 0.419 E-score in [7]; 0.276 E-score in experiment [8]; 0.167 E-score in experiment [9]; 0.337 E-score in [10]; 0.417 E-score in experiment [11]; 0.44 E-score in experiment [12]. The binding signal in experiment [13] amounted to 0.0843 E-score.
